gsp agonist: activates gsp, the McCune-Albright syndrome mutation. AID 624287. Potency, µM (top dose mostly 76.9 µM), for the others: top-dose activation (cAMP increase), usual class: activators. actives 0.13% (n = 340,000). gsp mutant cells, cAMP HTRF, 30 min; active = well fitted activation curve with a large enough effect; inconclusive = small, poorly fitted or top-dose-only effect, or another doubt; inactive = no such curve, though single readings can be large or run the other way; cell line not stated here;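 note: phosphodiesterase inhibitor Ro 20-1724 added with compounds to block cAMP breakdown; potency is the fitted concentration of half-maximal effect; nearly all actives have a fitted effect of over 60% in size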
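Cells stably selected in G418 were plated at 2000/well, grown 16-24 hr, then given compounds in DMSO with the PDE inhibitor […] (300 uM solution added) for 30 min at 37C; cAMP was read by HTRF.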
gsp antag: antagonizes gsp, the McCune-Albright syndrome mutation. AID 624288. actives 0.4% (n = 340,000). gsp-mutant cells, cAMP HTRF, 30 min. Potency, µM (series often up to 76.9 µM), without a hit: top-dose activity change, negative = inhibition, hits mostly inhibitors; calls by dose curve; cell line not stated here;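 note: intracellular cAMP measured with PDE inhibitor Ro 20-1724 present during compound exposure; potency is the fitted concentration of half-maximal effect; % is set by controls: 0 for no effect and ±100 for the full control effect; nearly all actives have a fitted effect of over 65% in size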
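G418-selected cells were plated in DMEM/10% FBS for 16-24 h at 37C, then treated with compounds plus the PDE inhibitor […] (300 uM solution added) for 30 min at 37C. Intracellular cAMP was measured by HTRF after 30 min lysis at room temperature.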
IL-2 act: IL-2 activation; actives 0.065% (n = 360,000); IL-2 activation reporter assay, cell-based qHTS; stimulated with anti-CD3/CD4/CD28 beads; in transgenic mouse T cells; activation, % (series mostly up to about 46 µM); in the data active = activation above about 50%; inconclusive = mostly about 30% to 49%; note: 0% is about no effect
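Readout: EGFP and DsRed signals by fluorescent plate cytometry. Unstimulated transgenic mouse T cells received compound 60 min before antibody-bead stimulation, then incubated 18 h at 37 degrees C.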
BRCA1 expr act: BRCA1 expression activation; actives 1.1% (n = 380,000); Potency, µM (doses to about 46.1 µM), inactives show top-dose activation, usual class: activators; MCF7-BRCA1-FFLuc reporter, luminescence, 48 h; response scale: scaled: vehicle 0%, 10 µM genistein 100%; note: potency is the fitted concentration of half-maximal effect; nearly all actives have a fitted effect of over 80% in size
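MCF7-BRCA1-FFLuc, 2000 cells/well; 2 h attach, 37 °C/5% CO2; compound 48 h; luciferase substrate 15 min; luminescence end-point. Norm. to genistein 10 microM max activation and DMSO; concentration-response curves fitted.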
IDH1 R132H inh: inhibitors of human mutant IDH1 R132H; O75874; IDH1-R132H enzyme, NADPH consumption, diaphorase/resazurin fluorescence; Potency, µM (titrated, usually from 76.6 µM), inactives show at the top dose activity change, negative = inhibition, most hits filed as inhibitors; actives 0.093% (n = 390,000); note: potency is the fitted concentration of half-maximal effect; % is set by controls: 0 for no effect and ±100 for the full control effect; nearly all actives have a fitted effect of over 65% in size
Target sequence (O75874 whole entry R132H, stated change not applied): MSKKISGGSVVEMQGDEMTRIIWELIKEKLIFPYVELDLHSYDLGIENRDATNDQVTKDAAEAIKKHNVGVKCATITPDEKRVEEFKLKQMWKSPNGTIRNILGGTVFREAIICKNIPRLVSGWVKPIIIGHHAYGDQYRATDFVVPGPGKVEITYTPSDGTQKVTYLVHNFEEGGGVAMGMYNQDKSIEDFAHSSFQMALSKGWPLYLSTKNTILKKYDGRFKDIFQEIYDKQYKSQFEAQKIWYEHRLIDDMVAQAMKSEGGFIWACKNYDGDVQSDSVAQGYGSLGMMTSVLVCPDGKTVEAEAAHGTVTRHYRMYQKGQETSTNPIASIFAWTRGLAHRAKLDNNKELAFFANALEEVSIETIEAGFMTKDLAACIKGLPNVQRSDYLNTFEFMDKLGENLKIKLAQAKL
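IDH1-R132H (0.5 ug/mL) preincubated 30 min with compound, then NADPH (0.016 mM) and alpha-KG (2 mM) added; 80 min at RT, pH 7.5. Remaining NADPH coupled via diaphorase/resazurin to fluorescence (540/590 nm); concentration-response curves normalized to no-enzyme control.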
An asterisk follows results filed as active; ? = inconclusive; · = no result given; [ ] = another dose, or the depositor's remark. Hits are enriched below; roughly 1.5% of the tested compounds scored in any of these assays. Unless noted, calls come from the whole dose curve; as a rule, active = well fitted curve in the direction sought with a large enough effect; inconclusive = small, poorly fitted or top-dose-only effect, or another doubt; inactive = no such curve, though single readings can be large; an effect the other way counts as inactive or inconclusive.

SMILES	gsp agonist	gsp antag	IL-2 act	BRCA1 expr act	IDH1 R132H inh
CCCN(CCC)c1ccc(/C=C/c2sc3ccccc3[n+]2CCCCI)cc1	·	·	·	-28%	·
CC1CCC(NC(=O)c2cc3c(s2)CCCC3)CC1 (configuration not stated)	-10%[15.4 µM]	1%	1	4µM*	5%
O=[n+]1c2c(n([O-])c3cc(F)c(N4CCCC4)cc31)CCC2	21%	40µM*	1	11%	3%
O=C(CSc1ncccn1)Nc1ccc2c(c1)OCO2	-29%	-5%	-1	50%	-5%
NNC(=O)c1cc2c(ccc3ccccc32)o1	13%[15.4 µM]	·	0	-13%	15%
CCOc1ccc(NC(=O)CSc2nc(C)c(C(=O)Nc3ccccc3)c(-c3ccc(Cl)cc3)c2C#N)cc1	·	·	·	·	-5%
COc1cccc(OCc2cc(C(=O)NCCc3cccc(C)n3)no2)c1	24%[15.4 µM]	0%	-2	0%	2%
CCC1Oc2ccccc2N(CC(=O)NCc2cc(OC)ccc2OC)C1=O (configuration not stated)	·	·	·	·	9%
CCc1nnc(NC(=O)c2ccc(COc3ccccc3)o2)s1	?	5%	-2	1%	-3%
S=c1nc[nH]c2c1[nH]c1ccc(Cl)cc12	?	10%	-1	16%	0%
Cc1ccccc1N=Cc1c(O)n(-c2nccs2)c(=O)c2ccccc12	23%	7%	2	-4%	4%
COc1ccc(N(C(=O)c2ccncc2)S(=O)(=O)c2ccc(Cl)cc2)cc1	?	50µM*	-2	3%	1%
Cc1ccc(Nc2cc(C)nc(-c3ccccc3)n2)cc1	-4%	5%	-2	3.2µM*	20%
COC(=O)c1ccc(OCC(=O)c2ccccc2)cc1	-14%	-15%	-3	11µM*	0%
COc1cc(OC)cc(C(=O)Nc2ccc3nc4n(c(=O)c3c2)CCCCC4)c1	24%	4%	-4	4.5µM*	-9%
COCCn1c(C)cc(C(=O)COC(=O)c2ccc(NC(=O)CC#N)cc2)c1C	6%	-1%	2	2.8µM*	0%
COc1ccc(C(=O)Nc2ccccc2C(=O)Nc2cc(C)ccn2)cc1	10%[15.4 µM]	-4%	-1	2.2µM*	0%
CCCC(=O)Nc1ccc2oc(-c3cncc(Br)c3)nc2c1	7%	3%	0	3.2µM*	-7%
Cc1ccccc1NC(=O)CSc1nc2ccc(NC(=O)c3cccs3)cc2s1	·	·	·	9%	7%
CC1=C/C(=N\OS(=O)(=O)c2ccccc2)C(C(C)C)=CC1=O	-12%	17%	-3	-71%	24%
O=C(c1cccs1)N1CCn2c1nc1ccccc12	-9%	-8%	-2	2.8µM*	-1%
COc1ccc(NC(=O)N(Cc2cc3cc(C)ccc3[nH]c2=O)CC2CCCO2)cc1 (configuration not stated)	-102%	-7%	1	-24%	-22%
COc1cc(Cl)c(NC(=O)CN(C)S(=O)(=O)c2ccc3[nH]c4c(c3c2)CCCC4)c(OC)c1	·	·	·	·	-8%
CC(O)(c1ccccc1)[N+]1(CC(=O)c2ccccc2)C=CC=C1 (configuration not stated)	·	·	·	4%	·
CC(/C=N/NC(=O)Cc1cccn1C)=C\c1ccccc1	?	3%	-1	11µM*	2%
SMILES	gsp agonist	gsp antag	IL-2 act	BRCA1 expr act	IDH1 R132H inh
Oc1ccc(/C=N/Nc2ccccc2)cc1	13%[15.4 µM]	3%	-1	-15%	3%
CCc1nn(CCCC(=O)N2CCN(c3cc(Cl)ccc3C)CC2)c(=O)c2cc3occc3n12	·	·	·	-17%	-14%
C#CCNC(=O)/C=C/c1ccc(C)cc1	28%	-4%	0	11µM*	-1%
COC(=O)c1ccc(NC(=O)Nc2ccc(F)cc2F)cc1	-8%	-3%	-2	3.2µM*	3%
CCCCCn1cnc2c(sc3nc4c(cc32)CSC(C)(C)C4)c1=O	?	-11%	2	2.2µM*	0%
CC(C)(C)Cc1nnc(NC(=O)Cc2ccc([N+](=O)[O-])cc2)s1	3%	10%	0	-27%	2%
CCCCNC(=O)CCC(=O)Nc1ccc2nc(N3CCOCC3)cc(C)c2c1	0%	-9%	-1	4µM*	1%
